PubChem BioAssay AID1578 (Sanford-Burnham Center for Chemical Genomics, 2009)
Values joined by “and” are separate entries in the source; they are usually repeats but may differ in a detail not shown here. Identical values can stand only once. Among all 290,000 compounds or so, about 3,000 (1%) were called active. No stated cut-off is given here; in the data, active means inhibition mostly above about 36% (no sharp cut-off); inactive means mostly below about 34%. Shown is part of a subset that was picked to be rich in actives. Where a structure was tested more than once in an assay, its records may differ in their call.

Test: NOD1 signaling inhibitors, primary screen, cell-based, luminescence, uHTS (AID 1578);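 further: HEK-293T reporter cells stimulated with the NOD1 agonist gamma-tri-DAP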
Details: NOD1-driven NF-kB luciferase reporter cells, at 4 µM, stronger effect = higher value

Structure (SMILES)	inhibition
CCC(O)(CC)C(=O)NN(C(=O)CCl)c1ccccc1	-63.3% (inactive)
Cc1oc(-c2ccccc2Cl)nc1CSCC(=O)N1CCCC1	25.8% (inactive)
Cc1ccccc1C(=O)c1c[nH]c(C(=O)NCc2cccs2)c1	2.5% (inactive)
CCOc1ccccc1C1C(C#N)=C(N)Oc2cc(C)n(Cc3ccccn3)c(=O)c21 (centres undefined)	4.8% (inactive)
CCS(=O)CCSc1nc2ccccc2s1 (centres undefined)	-10.5% (inactive)
Cc1nc(Cl)c(C(=O)NCc2ccccc2)c(C)c1[N+](=O)[O-]	-6.1% (inactive)
CS(=O)(=O)c1ccc(Cl)c(NC(=O)Cc2c(Cl)cccc2Cl)c1	19.7% (inactive)
CCc1ccc(NC(=O)c2cnn3ccccc23)cc1	50.8% (inactive)
Cc1cc(C=C2C(=O)CCCC2=O)c(C)n1-c1ccccc1	-19.3% (inactive)
COc1ccc(-c2cc3nc(C)cc(C)n3n2)cc1	-76.5% (inactive)
CC(C)CCNC(=O)c1ccc2c(SCC(=O)O)c3c(nc2c1)CCCC3	-29.5% (inactive)
CSc1cccc(NC(=O)CCn2c(=O)c3cccn3c3cccnc32)c1	-16.4% (inactive)
O=C(c1ccc2ccccc2c1)N1CCCCC1	14.9% (inactive)
O=C(Nc1ccc(N2CCCCC2)cc1)c1cccnc1Cl	-28% (inactive)
O=C(Nc1cccc(Cl)c1)c1cccnn1	-9.2% (inactive)
O=[N+]([O-])c1cccc(-c2ccc(/C=N/Nc3nc(N4CCCCC4)nc(N4CCCCC4)n3)o2)c1	34.4% (active)
COc1ccccc1NC(=O)C(CCS(C)(=O)=O)N1C(=O)c2ccccc2C1=O (centres undefined)	-3.2% (inactive)
Cc1c(C(=O)NCCN2C(=O)S/C(=C\c3cccnc3)C2=O)cccc1[N+](=O)[O-]	1.5% (inactive)
O=C1CCCN1CCCNC(=S)Nc1ccc(Cl)cc1Cl	-41.9% (inactive)
Oc1ccc(Nc2ccnc3cc(Cl)ccc23)cc1	53.4% (active)
COc1ccc(C2C(C(=O)c3sc(C)nc3C)=C(O)C(=O)N2CCN(C)C)cc1 (centres undefined)	-18.4% (inactive)
Cc1ccccc1C(=O)N/N=C/c1ccc([N+](=O)[O-])s1	11% (inactive)
Cc1cc(C)n2nc(N)c(N=Nc3ccc4c(c3)OCO4)c2n1	22.6% (inactive)
CSCc1cc(N2CCOCC2)nc(SCc2ccc(Cl)c(Cl)c2)n1	-11.4% (inactive)

Structure (SMILES)	inhibition
O=C(CCS(=O)(=O)c1ccccc1)Nc1nncs1	3.3% (inactive)
Cc1csc(NC(=O)c2cn3ccccc3n2)n1	53.2% (active)
CCOC(=O)c1sc2nc[nH]c(=O)c2c1C	4.3% (inactive)
CC1=NN2C(=N)/C(=C\c3ccc(SCc4ccccc4)o3)C(=O)N=C2S1	9.5% (inactive)
Cc1ccc(S(=O)(=O)NNC(=O)c2ccc(O)cc2)cc1	-14.1% (inactive)
COC(=O)Cc1ccc(NC(=O)c2ccc(C)c(C)c2)cc1	-39.1% (inactive)
COc1ccc(-c2cc3nc(C)cc(-c4ccc(OC)cc4)n3n2)cc1	66.8% (active)
CC12C(=O)N(c3ccccn3)C(=O)C1C1C=CC2C1 (centres undefined)	15.9% (inactive)
Cc1cc(NC(=O)CSc2cn(CCNC(=O)c3ccc(Cl)cc3)c3ccccc23)no1	75.9% (active)
Cc1sc2ncnc(NCc3ccco3)c2c1C	-21.2% (inactive)
Cc1nc(N2CCN(c3ccccn3)CC2)c2c(C)c(C(=O)Nc3ccc(F)cc3Cl)sc2n1	6.8% (inactive)
C=CCO/N=C/C1C(=O)CC(C)(C)CC1=O	-25.9% (inactive)
COc1ccc(Cl)cc1NC(=O)CSc1nc(C)cc(C)n1	-29.7% (inactive)
Cc1cc(C)c(C)c(/C=C(/C#N)C(N)=S)c1C	14.2% (inactive)
COC(=O)c1ccc(/C(O)=C(\C#N)c2nc3ccccc3s2)cc1	29.2% (inactive)
CCOC(=O)c1ccc(NC(=O)COc2ccc(S(=O)(=O)NC(C)(C)C)cc2)cc1	-33.5% (inactive)
Oc1c(Br)cc(Br)cc1C=NCc1ccc(F)cc1	64.2% (active)
CCN(CC)S(=O)(=O)N1CCC(C(=O)NCc2ccco2)CC1	22% (inactive)
CC(=O)c1c(-c2ccccc2)[nH]c2ccccc12	5.8% (inactive)
CCOC(=O)C1CCCN(C(=O)CCCn2nnnc2CN2CCC(C)CC2)C1 (centres undefined)	-6.9% (inactive)
CCc1ccc(NC(=O)CSc2nc3cc(C(=O)OC)ccc3c(=O)n2Cc2ccco2)cc1	-7.4% (inactive)
Brc1ccc2ncnc(NCc3ccccc3)c2c1	93.1% (active)
COc1ccc(/C=C/C(=O)C(C(N)=O)=C2SCCS2)cc1	-16.2% (inactive)
Oc1cccc(/C=N\Nc2nncc(-c3ccccc3)n2)c1	-8.4% (inactive)

Structure (SMILES)	inhibition
O=C(/C=C\Nc1ccccn1)c1ccccc1	-49.1% (inactive)
COc1ccc(C2/C(=C(/O)c3ccccc3)C(=O)C(=O)N2C)cc1 (centres undefined)	-38.6% (inactive)
CCOC(=O)c1ccc(N2C(=O)c3n[nH]c(C)c3C2c2cccnc2)cc1 (centres undefined)	9.9% (inactive)
COc1ccc(/C=C2\SC(=S)N(CCC(=O)N3CCCCC3)C2=O)cc1	13.7% (inactive)
CN1/C(=C/C(=O)CSc2ccccc2C(=O)O)C(C)(C)c2ccccc21	10.5% (inactive)
COc1ccc(NC(=O)NCc2ccco2)cc1OC	-24.4% (inactive)
Cc1ccc2[nH]c3c(c2c1)CCCC3NCCO (centres undefined)	-12.6% (inactive)
C=CCN(c1ccccc1C(=O)O)S(=O)(=O)c1ccc(C)cc1	-26.8% (inactive)
CN(C(=O)COc1ccc(Cl)cc1Cl)c1nnc(C23CC4CC(CC(C4)C2)C3)s1	-34.1% (inactive)
COc1cc(C(=O)Nc2scc(-c3ccc(C)cc3)c2C(=O)O)cc(OC)c1OC	12.7% (inactive)
Cc1ccc(C(=O)Nc2cccc(C(=O)O)c2)cc1	73.3% (active)
CN(C)c1c(F)cc(C(=O)NC(=O)NCc2cccnc2)cc1F	-15% (inactive)
Cc1cc(/C=C2\SC(=O)N(C)C2=O)c(C)n1-c1ccc(O)cc1	0.7% (inactive)
CC(=O)Nc1nc(-c2ccc3c(c2)OCO3)cs1	1.1% (inactive)
CCOC(=O)c1cnn(-c2ccccc2)c1-n1cccc1C(=O)C(=O)N(C)C	-12.4% (inactive)
N#C/C(=C\c1cn(-c2ccccc2)nc1-c1cccnc1)c1nnc2n1CCCCC2	-13% (inactive)
CC1CCCCC1NC(=O)CN1C(=O)CSc2cc(S(=O)(=O)N3CCCCCC3)ccc21 (centres undefined)	-19.4% (inactive)
CCc1cccc2c(C(=O)COC(=O)c3cccc(S(=O)(=O)N(C)C4CCCCC4)c3)c[nH]c12	77.3% (active)
COc1cc2c3nnc(-c4ccc(F)cc4)c-3cn(Cc3ccc(F)cc3)c2cc1OC	108% (active)
CN(C)S(=O)(=O)c1cccc(CSc2cccc[n+]2[O-])c1	-15.4% (inactive)
CC(=O)c1csc(Nc2ccccc2Cl)n1	-3% (inactive)
CCOC(=O)C1(CCc2ccccc2)CCN(C(=O)CCn2cnnn2)CC1	-48% (inactive)
O=C(/C=C/c1ccc(F)cc1)NC(=S)Nc1ccccc1C(=O)NC1CCCCC1	12.3% (inactive)
CCOc1ccc(NC(=O)CN(C)c2nnnn2-c2ccccc2)cc1OCC	39% (inactive)

Structure (SMILES)	inhibition
CCOc1ccc(N/C(N)=N/c2nc(C)cc(C)n2)cc1	-34.6% (inactive)
CCOC(=O)c1ccccc1NC(=O)CSc1ccc(-c2cccnc2)nn1	59.2% (active)
Cc1cccc(NS(=O)(=O)c2cc(NC(=O)CC(=O)c3ccc([N+](=O)[O-])cc3)ccc2C)c1	41.5% (inactive)
O=C(Cc1ccccc1F)Nc1nc(-c2cccnc2)cs1	-9.2% (inactive)
Cc1ccc(-c2csc(N3CCN(CCCn4c(C(F)(F)F)nc5ccccc54)CC3)n2)cc1	-23% (inactive)
O=c1[nH]ncc2c3ccccc3n(Cc3ccc(F)cc3)c12	-2.2% (inactive)
COc1ccc(/C=N/NC(=O)Nc2nonc2N)cc1	-31.2% (inactive)
CCCCC(c1nnnn1CC1CCCO1)N1CCN(c2ccccc2)CC1 (centres undefined)	-34.5% (inactive)
CCc1ccc2c(c1)C1(NN=C(c3ccc(C)cc3)S1)C(=O)N2 (centres undefined)	15.2% (inactive)
O=C(COC(=O)C12CC3CC(CC(C3)C1)C2)Nc1ccccc1F	-23.3% (inactive)
Cc1oc2c(c(C)cc3oc(=O)c(CC(=O)N[C@@H](CC(C)C)C(=O)O)c(C)c32)c1C	-2.2% (inactive)
CCn1c(=O)c(C(=O)CC#N)c(N)n(Cc2ccccc2)c1=O	-11.1% (inactive)
CC(=O)c1ccc(S(=O)c2ccccc2)cc1 (centres undefined)	-22.4% (inactive)
CCOC(=O)c1[nH]ncc1CN1CCCC(C(=O)c2ccc(C(C)(C)C)cc2)C1 (centres undefined)	-29.3% (inactive)
O=C(O)c1cc(-c2ccco2)nc2ccc(Br)cc12	75.3% (active) and -18.2% (inactive)
O=C(NCC(=O)N(c1ccc(Cl)cc1)C(C(=O)NC1CCCC1)c1ccncc1)c1ccco1 (centres undefined)	-13.1% (inactive)
CCc1nnc(NS(=O)(=O)c2ccc(NC(=S)NC(=O)c3ccc(OC)c(OC)c3)cc2)s1	-10.1% (inactive)
CCCCOc1nc2ccccc2nc1C(C#N)S(=O)(=O)c1ccccc1 (centres undefined)	79.5% (active)
CCCc1nc(SCC(=O)N2CCN(c3ccccc3)CC2)c2c(=O)n(C)c(=O)n(C)c2n1	9% (inactive)
CCOC(=O)Cc1csc(NC(=O)CN2CCN(CC)CC2)n1	-2.4% (inactive)
CCOC(=O)Cc1ccc(NC(=O)c2ccccc2Br)cc1	-20.3% (inactive)
COC(=O)c1cc2sc(Cl)cc2n1CC(=O)Nc1cccc(SC)c1	1.3% (inactive)
